# ABHD5-PLIN5 inh = ABHD5-PLIN5 protein interaction inhibition | inhibition, % at 4 µM | Split G. princeps luciferase complementation, luminescence, 4 h | 0.78% of 360,000 active | Q00G26+Q8WTS1 | AID 602281;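 active means inhibition above the mean inhibition across every tested compound plus 3 SD, cut at about 22% in these data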;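 further: 0% = DMSO only wells and the 100% control is not disclosed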
# KKLEB cytotox = reduces viability of KKLEB cystic fibrosis airway cells | KKLEB CF airway cells viability, ATPlite luminescence, overnight; active compounds read low; cells stimulated with P. aeruginosa culture filtrate | 0.36% of 360,000 active | activity change (cytotoxicity), % at 5 µM;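 active means corrected activity change at or below -50% at 5 µM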
# HIF-2a block = HIF-2a inhibition. 786-0 RCC cells HIF-2a reporter, luciferase luminescence, overnight. inhibition, % at 18.8 µM. 0.72% of 360,000 active. AID 624352;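 active means inhibition of the luminescence signal of 40% or more relative to plate controls, in a single-dose primary screen at 18.75 µM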
# MITF TRPM1 inh = inhibitors of MITF-driven TRPM1 promoter in melanoma cells | 0.83% of 330,000 active | inhibition, % at 12.5 µM | SK-MEL-5 TRPM1 promoter luciferase, 24 h;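 active means mean inhibition across replicates of 60% or more, whatever share of single replicates reaches that level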
# CF NFkB block = inhibitors of cystic fibrosis induced NF-kB; KKLEB NF-kB-GFP reporter, PAF-induced, GFP fluorescence overnight; inhibition, % at 5 µM; 0.86% of 360,000 active;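 active means at least 50% inhibition at 5 µM, scaled per plate between neutral and stimulator controls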;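 further: PAF is a Pseudomonas aeruginosa culture filtrate used as stimulus; plate controls were PAF-stimulated DMSO wells for no effect and unstimulated DMSO wells for full effect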
# Peg3 promoter = Peg3 promoter activity inhibition | HeLa PEG-Prom luciferase reporter, luminescence, overnight | inhibition, % at 20 µM | AID 588405 | 1.7% of 360,000 active;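 active means inhibition of at least 50% at 20 µM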
# ABHD5 PLIN5 conf = confirmation of human ABHD5-PLIN5 interaction inhibitors. 67% of 2,200 active. shares compounds with ABHD5-PLIN5 inh. biochemical ABHD5-PLIN5 interaction, luminescence. inhibition, % at 4 µM. AID 651612; in the data active means inhibition above about 23%;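 further: 0% = DMSO vehicle wells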
# HNF4 counter = HNF4 split-luciferase signal hit, counter-screen | shares compounds with ABHD5-PLIN5 inh | HNF4 dimerization, luminescence, biochemical | inhibition, % at 4 µM | 77% of 2,200 active | AID 651674;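 active means mean inhibition across replicate wells exceeding the computed hit threshold, cut at about 13% in these data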;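 further: light from luciferase halves that rejoin when HNF4 fusion proteins dimerize; 0% = DMSO only wells and the 100% control is not given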
# Target sequence (P41235 whole entry, looked up, the tested form may be a part): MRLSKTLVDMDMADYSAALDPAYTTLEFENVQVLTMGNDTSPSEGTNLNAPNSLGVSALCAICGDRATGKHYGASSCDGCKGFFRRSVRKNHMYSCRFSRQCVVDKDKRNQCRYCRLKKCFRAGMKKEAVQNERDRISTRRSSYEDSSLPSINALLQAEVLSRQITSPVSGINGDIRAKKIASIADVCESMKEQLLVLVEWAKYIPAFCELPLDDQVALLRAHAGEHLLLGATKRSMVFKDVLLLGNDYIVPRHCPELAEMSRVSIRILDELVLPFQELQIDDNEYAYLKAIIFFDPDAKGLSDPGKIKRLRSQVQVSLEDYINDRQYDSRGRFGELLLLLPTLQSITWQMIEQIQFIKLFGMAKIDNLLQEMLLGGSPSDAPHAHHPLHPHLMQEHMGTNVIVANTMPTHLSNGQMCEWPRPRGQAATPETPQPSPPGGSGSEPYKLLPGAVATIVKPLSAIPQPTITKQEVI
# Mdm2 MdmX conf = Mdm2/MdmX (human) interaction inhibition, confirmed; 99% of 740 active; shares compounds with HIF-2a block; SaOS-2 split-luciferase Mdm2/MdmX complementation, luminescence; inhibition, % at 8 µM;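 active means mean inhibition of the luminescence signal across two replicates at or above 26 percent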
# HIF-2a inh conf = HIF-2a inhibition, single concentration confirmation; shares compounds with HIF-2a block; 786-0 RCC cells, HIF-2a luciferase reporter luminescence, overnight; inhibition, % at 18.8 µM; 56% of 1,800 active;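 active means mean inhibition across four replicates of at least 40 percent at the single tested concentration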
# HIF-1a cs = inhibits HIF-1a reporter, a counter-screen for HIF-2a inhibitors. shares compounds with HIF-2a block. MiaPaCa-2 HIF-1a luciferase reporter, desferoxamine, overnight. inhibition, % at 18.8 µM. 72% of 1,800 active. AID 651589;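 active means mean inhibition of the reporter signal across four replicates at the single tested dose of 50% or more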
# An asterisk follows results filed as active; / = no result given. Hits are enriched below; roughly 3.1% of the tested compounds scored in any of these assays.
SMILES,ABHD5-PLIN5 inh,KKLEB cytotox,HIF-2a block,MITF TRPM1 inh,CF NFkB block,Peg3 promoter,ABHD5 PLIN5 conf,HNF4 counter,HIF-2a inh conf,HIF-1a cs,others
O=C(COC(=O)C1CC1)Nc1c(Cl)cccc1C(F)(F)F,6,3,10,-13,-27,0,/,/,/,/,
Cn1cnc([N+](=O)[O-])c1S(=O)(=O)Oc1cccc2ccccc12,76*,-79*,83*,93*,86*,105*,76*,106*,31,66*,
CC(C)CC(NC(=O)OCc1ccccc1)C(=O)NC(Cc1ccccc1)C(=O)CCl (stereo not given),24*,-18,48*,114*,34,93*,88*,88*,73*,87*,
O=CC1=C(c2ccccc2)Oc2ccccc2O1,30*,-5,46*,12,37,98*,73*,31*,12,107*,
CCCNC(=O)C1(C)CCCN(C(=O)c2cc(C)nn2C(C)(C)C)C1 (stereo not given),4,-3,4,/,5,-12,/,/,/,/,
COc1ccc(S(=O)(=O)N2CCCCC2)cc1C(=O)Nc1cc(C)on1,4,-3,10,3,6,14,/,/,/,/,
Cn1cnc([N+](=O)[O-])c1S(=O)(=O)Oc1ccc(Cl)cc1,73*,-98*,81*,68*,94*,103*,85*,104*,30,26,
O=C1c2cccc3c([N+](=O)[O-])ccc(c23)C(=O)N1O,-5,13,-1,50,-21,21,/,/,/,/,
Nn1cc(-c2ccccc2)nc1SCC(=O)Nc1ccc(S(N)(=O)=O)cc1,2,3,-15,8,9,25,/,/,/,/,
CC(C)c1nnc(NC(=O)CCC(=O)N2CCN(Cc3ccc(F)cc3)CC2)s1,7,8,11,15,-6,-4,/,/,/,/,
COc1cc(/C=C/C(=O)c2ccc(C)cc2)ccc1OCC#N,45*,-38,86*,31,41,103*,72*,54*,25,102*,
CCOC(=O)c1c(C)nn(-c2ccc(NC(=O)/C=C/C(=O)O)cc2)c1C,0,7,74*,9,-3,13,/,/,48*,30,
CC[C@]12c3[nH]c4ccccc4c3CCN1C(=O)C(CC(=O)NCCCn1ccnc1)C[C@@H]2C(=O)N1CCN(C(=O)c2ccco2)CC1 (stereo not given in full),-4,-8,-1,-5,8,-9,/,/,/,/,
O=C(/C=C/c1c(F)cccc1Cl)c1ccc(O)cc1,39*,1,-98,-2,20,-109,46*,48*,/,/,Mdm2 MdmX conf=50*
CN(C)CCNC(=O)c1ccccc1,-3,21,16,15,-2,6,/,/,/,/,
CCC(=O)Nc1cccc(C(=O)/C=C/c2cc(Br)ccc2OC)c1,51*,6,84*,91*,12,104*,92*,79*,84*,106*,Mdm2 MdmX conf=103*
Cc1c(O)nc(SCC(=O)Nc2nccs2)n(-c2ccccc2F)c1=O,-7,4,-3,6,9,-15,/,/,/,/,
COC(=O)C1C(=O)C2=C(CC1C)Nc1ccccc1NC2c1ccc(C)s1 (stereo not given),3,-21,8,-12,16,18,/,/,/,/,
Cc1nnc(NC(=O)c2nc(S(=O)(=O)Cc3ccccc3C)ncc2Cl)s1,31*,-92*,91*,80*,99*,106*,72*,48*,10,105*,Mdm2 MdmX conf=103*
FC(F)(F)c1ccccc1Cc1c(-c2ccco2)nc2ccc(Cl)cn12,34*,-18,37*,/,27,10,46*,63*,1,64*,
Cc1ccc(CS(=O)(=O)c2ncc(Cl)c(C(=O)Nc3nnc(C(C)C)s3)n2)cc1,57*,-86*,76*,79*,85*,110*,87*,55*,88*,106*,
O=C(NCCO)c1ccc2nc(-c3ccco3)c(-c3ccco3)nc2c1,7,0,17,-12,7,9,/,/,/,/,
O=C(Nc1ccc2nc3n(c(=O)c2c1)CCCC3)c1cc([N+](=O)[O-])ccc1F,9,-22,48*,81*,48,111*,/,/,25,105*,Mdm2 MdmX conf=103*
COc1ccc(N(C)S(=O)(=O)c2cccc(C(=O)NC3CCCC3)c2)cc1,-2,8,16,6,-20,15,/,/,/,/,
O=C(CNCc1ccc(F)cc1)Nc1ccccc1[N+](=O)[O-],0,-6,-14,10,-14,-5,/,/,/,/,
SMILES,ABHD5-PLIN5 inh,KKLEB cytotox,HIF-2a block,MITF TRPM1 inh,CF NFkB block,Peg3 promoter,ABHD5 PLIN5 conf,HNF4 counter,HIF-2a inh conf,HIF-1a cs,others
C/C(=N/NC(=O)CN1CCN(S(=O)(=O)c2ccc(C)cc2)CC1)c1cccc(O)c1,-2,8,12,-9,-12,-3,/,/,/,/,
C=CS(=O)(=O)c1sc(Cl)c(N2CCOCC2)c1[N+](=O)[O-],43*,-4,66*,32,31,106*,100*,111*,75*,-3,
CCCCCn1c(SCC(=O)c2ccccc2)nc2cc(C(=O)NCC3CCCO3)ccc2c1=O (stereo not given),8,14,13,-4,-14,6,/,/,/,/,
O=Cc1s/c(=N\S(=O)(=O)c2ccccc2)n(CCCCl)c1Cl,37*,-69*,96*,97*,89*,109*,69*,107*,93*,102*,
COc1ccccc1OCCN1CSC(=S)N(C)C1,3,-18,88*,69*,16,100*,/,/,23,103*,
NC(=O)COc1ccc(C(=O)/C=C2/C(=O)Nc3ccccc32)cc1,54*,-7,46*,17,10,5,55*,89*,35,25,
C=C1C(=O)c2sccc2C(c2ccc(OC)c(OC)c2)C1COC(C)=O (stereo not given),79*,-92*,87*,98*,84*,105*,95*,108*,99*,106*,
Cc1ccc(NC(=O)c2cccc(S(=O)(=O)N3CCc4ccccc4C3)c2)nc1,3,1,5,23,7,34,/,/,/,/,

# High-throughput results from PubChem.
